Test [1] is described as follows: qHTS assay for small molecules that induce genotoxicity in human embryonic kidney cells expressing luciferase-tagged ATAD5 (AID 651632). Note: % is set by controls: 0 for no effect and ±100 for the full control effect; nearly all actives have a fitted effect of over 15% in size. The method in brief: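 ATAD5-luc HEK293T, 2,000 cells/well; cpd or DMSO pin-transferred; 16 hr, 37C/5% CO2; Amplite 30 min RT; luminescence.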
In general terms: Quantitative high-throughput screening tests each substance at several concentrations.

Test [2] is described as follows: qHTS assay for small molecules that induce genotoxicity in human embryonic kidney cells expressing luciferase-tagged ATAD5 - cell viability (AID 651634; calls by dose curve; note: nearly all actives have a fitted effect of over 25% in size; note: potency is the fitted concentration of half-maximal effect). The method, boiled down:
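Fluorescence from CellTiter-Fluor, reporting protease activity within live cells, served as the viability read-out. HEK293T cells carrying luciferase-tagged ATAD5 had been treated with compound for 15.5 hr at 37C.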

A short description of test [3]: qHTS assay for small molecule disruptors of the mitochondrial membrane potential - cell viability (AID 720634; calls by dose curve;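 note: human HepG2 liver cancer cells; % is set by controls: 0 for no effect and ±100 for the full control effect; nearly all actives have a fitted effect of over 20% in size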). The method in brief: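 Cells: HepG2, 2,000/well, attached overnight. Compound 1 hr, 37 C/5% CO2. +m-MPI dye, +CellTiter-Glo 30 min RT. Readout: luminescence (ATP).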
A short description of test [4]: qHTS assay for small molecule disruptors of the mitochondrial membrane potential (AID 720635). Note: potency is the fitted concentration of half-maximal effect. The method, boiled down:
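Mitochondrial membrane potential tracked with Mito-MPS dye, red aggregates (ex 540/em 590 nm) against green monomers (ex 490/em 535 nm). Compound treatment 1 hr at 37C, dye 30 min in HepG2.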

A short description of test [5]: qHTS assay to test for compound auto fluorescence at 590 nm (red) in HepG2 cells (AID 720674). Note: % is set by controls: 0 for no effect and ±100 for the full control effect. The method in brief: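 1 hr compound incubation on HepG2 cells, 37 C, 5% CO2; plate read ex 540 nm / em 590 nm; intensities reported as Rose Bengal sodium equivalents.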
A short description of test [6]: qHTS assay to test for compound auto fluorescence at 535 nm (green) in HepG2 cells (AID 720675). Note: % is set by controls: 0 for no effect and ±100 for the full control effect.
A short description of test [7]: qHTS assay to test for compound auto fluorescence at 460 nm (blue) in HEK293 cells (AID 720678). Note: % is set by controls: 0 for no effect and ±100 for the full control effect. The method, boiled down: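 Blue-channel (Ex/Em 405/460 nm) intensity measured in HEK293 cultures after overnight compound exposure at 37C; signal expressed relative to triamterene. Cells plated 2,000 per well in 10% dialyzed FBS medium and allowed 4-5 hr to attach.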
Test [8] can be described thus: qHTS assay to test for compound auto fluorescence at 535 nm (green) in HEK293 cells (AID 720680). Note: % is set by controls: 0 for no effect and ±100 for the full control effect.
Test [9] in a line: qHTS assay to test for compound auto fluorescence at 460 nm (blue) in HEK293 cell free culture (AID 720681). Note: % is set by controls: 0 for no effect and ±100 for the full control effect. The method, boiled down:
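Blue fluorescence (Ex 405/Em 460 nm, triamterene-equivalent) was read immediately after pin transfer of compound or DMSO into medium (DMEM, 10% FBS) without cells.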

Test [10] can be described thus: qHTS assay to test for compound auto fluorescence at 535 nm (green) in HEK293 cell free culture (AID 720682). Note: % is set by controls: 0 for no effect and ±100 for the full control effect. The method in brief:
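Read-out: 485/535 nm fluorescence intensity, calibrated against fluorescein. Medium only (DMEM + 10% FBS, no cells); test compound or DMSO vehicle added by pintool before plate reading.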

Test [11] can be described thus: qHTS assay to test for compound auto fluorescence at 590 nm (red) in HEK293 cell free culture (AID 720683). Note: % is set by controls: 0 for no effect and ±100 for the full control effect. The method in brief:
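Red-channel autofluorescence of compounds in culture medium (DMEM, 10% FBS), no cells, measured at 540/590 nm. Rose Bengal sodium is the reference fluorophore for equivalence.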

Test [12] can be described thus: qHTS assay to test for compound auto fluorescence at 590 nm (red) in HepG2 cell free culture (AID 720684). Note: % is set by controls: 0 for no effect and ±100 for the full control effect. The method in brief:
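Plate contents were MEM with 10% FBS plus test compound or DMSO, no cells. Fluorescence was recorded with 540 nm excitation and 590 nm emission.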

Test [13] in a line: qHTS assay to test for compound auto fluorescence at 460 nm (blue) in HepG2 cell free culture (AID 720685). Note: % is set by controls: 0 for no effect and ±100 for the full control effect. The method, boiled down: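 Compound (23 nL) or DMSO pinned into cell-free MEM with 10% FBS; blue fluorescence read at 405/460 nm excitation/emission, expressed as auto-fluorescence equivalency to triamterene.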
Test [14] can be described thus: qHTS assay to test for compound auto fluorescence at 535 nm (green) in HepG2 cell free culture (AID 720686). Note: % is set by controls: 0 for no effect and ±100 for the full control effect.
A short description of test [15]: qHTS assay to test for compound auto fluorescence at 460 nm (blue) in HepG2 cells (AID 720687). Note: % is set by controls: 0 for no effect and ±100 for the full control effect. The method, boiled down:
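Blue-channel autofluorescence (Ex/Em 405/460 nm, triamterene-equivalent) was measured after 1 hr compound exposure at 37 C, 5% CO2. Cells were HepG2, plated overnight at 37 C in MEM plus 10% FBS.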

Test [16] concerns the target Glucocorticoid receptor (Homo sapiens) (UniProt P04150). Description: qHTS assay to identify small molecule agonists of the glucocorticoid receptor (GR) signaling pathway (AID 720691; active = well fitted activation curve with a large enough effect in the signal ratio in the repeat runs, not every such curve was filed as active; the % refers to the signal ratio; note: % is set by controls: 0 for no effect and ±100 for the full control effect). The settings on record: GR-bla HeLa, beta-lactamase reporter ratio, 18 h; activation: at 62.4 µM (top of the series). The method in brief:
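Fluorescence intensity from LiveBLAzer B/G FRET substrate (2 h, room temperature) reports beta-lactamase expression driven by the glucocorticoid response element in GR-bla HeLa cells after 18 h compound exposure at 37 C.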

Test [17] has the same target. Briefly: qHTS assay to identify small molecule antagonists of the glucocorticoid receptor (GR) signaling pathway (AID 720692; active = well fitted inhibition curve with a large enough effect in the signal ratio in the repeat runs, not every such curve was filed as active; the % refers to the signal ratio; note: % is set by controls: 0 for no effect and ±100 for the full control effect). The method in brief:
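HeLa GR-bla cells; cmpd + dex 5 nM final, 18 h 37 C; LiveBLAzer B/G FRET substrate 2 h RT; fluorescence intensity read. Antagonist mode, qHTS.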

Test [18] can be described thus: qHTS assay to test for compound auto fluorescence at 590 nm (red) in HEK293 cells (AID 720679). Note: % is set by controls: 0 for no effect and ±100 for the full control effect. The method, boiled down: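 Red-channel autofluorescence (Ex/Em 540/590 nm; Rose Bengal sodium reference) was measured after overnight 37C, 5% CO2 exposure of attached HEK293 cells, 2,000 per well in medium with 10% dialyzed FBS.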
The nature of test [19]: qHTS assay for small molecule agonists of the p53 signaling pathway - cell viability (AID 651633; calls by dose curve; note: potency is the fitted concentration of half-maximal effect; nearly all actives have a fitted effect of over 30% in size). The method in brief: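 Viability counter-read: CellTiter-Glo luminescence (30 min, room temperature) in the same p53RE-bla plates. These plates had been exposed to compounds for 16 h at 37 C.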

Values without a mark were called inactive. Results filed as inconclusive are left out. Calls of active or inactive are those of the source. Unless noted, calls come from the whole dose curve; as a rule, active = well fitted curve in the direction sought with a large enough effect in the repeat runs; inconclusive = weak or mixed curves; inactive = no such curve, though single readings can be large; an effect the other way counts as inactive or inconclusive.

Consider seven compounds from PubChem BioAssay (Tox21).

Chain of Glucocorticoid receptor (Homo sapiens) (P04150 whole entry, looked up): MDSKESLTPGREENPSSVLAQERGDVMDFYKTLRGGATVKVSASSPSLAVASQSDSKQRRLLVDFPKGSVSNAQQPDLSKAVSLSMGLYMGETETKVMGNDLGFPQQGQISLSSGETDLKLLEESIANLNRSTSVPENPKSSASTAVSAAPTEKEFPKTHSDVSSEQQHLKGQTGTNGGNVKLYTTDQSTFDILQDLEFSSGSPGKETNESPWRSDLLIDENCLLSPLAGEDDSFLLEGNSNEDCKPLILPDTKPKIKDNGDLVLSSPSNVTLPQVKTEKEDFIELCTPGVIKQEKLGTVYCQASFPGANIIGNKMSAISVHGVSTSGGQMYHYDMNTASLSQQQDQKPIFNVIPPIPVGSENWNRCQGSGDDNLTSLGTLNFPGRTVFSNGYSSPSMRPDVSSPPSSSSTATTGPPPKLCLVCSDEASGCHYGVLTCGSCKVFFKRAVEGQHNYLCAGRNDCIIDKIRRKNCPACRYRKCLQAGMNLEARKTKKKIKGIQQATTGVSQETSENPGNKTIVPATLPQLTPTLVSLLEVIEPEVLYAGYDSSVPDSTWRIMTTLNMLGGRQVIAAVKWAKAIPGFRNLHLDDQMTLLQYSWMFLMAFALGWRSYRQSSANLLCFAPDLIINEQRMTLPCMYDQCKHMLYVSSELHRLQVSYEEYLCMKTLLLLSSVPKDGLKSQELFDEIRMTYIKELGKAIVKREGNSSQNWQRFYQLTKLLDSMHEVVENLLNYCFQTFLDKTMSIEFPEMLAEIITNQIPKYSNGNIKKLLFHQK

`Nc1cc(Cl)c([N+](=O)[O-])cc1O`: the Potency entry in [1], in test [3], in test [5], in [6], in test [7] and in test [8] was “inactive” throughout. Also, the Potency result in [9], in [10], in [11], in [12], in test [13] and in test [14] was “inactive” each time. Besides, the Potency result in test [15], in [16] and in [17] was “inactive” in each case. For the same compound, the Potency in test [2] is 68 µM (active); in [4], 19.2 µM (active).
Regarding `NC(=O)C(=O)N/N=C/c1ccc([N+](=O)[O-])o1`, the Potency entry in [1], in [2], in test [5], in test [6], in [7] and in [18] was “inactive” each time. The Potency result in [8], in test [9], in test [10], in test [11], in test [12] and in test [13] was “inactive” in each case. In addition, the Potency result in test [14], in test [15], in [16] and in [17] was “inactive” throughout.
Regarding `CCCCCCCC/C=C\CCCCCCCC(=O)NCc1ccc(O)c(OC)c1`, the Potency result in test [1], in test [2], in [3], in [5], in [6] and in [7] was “inactive” throughout. For the same compound, the Potency result in test [18], in test [8], in test [9], in [10], in test [11] and in test [12] was “inactive” each time. Moreover, the Potency result in test [13], in test [14] and in test [15] was “inactive” throughout. Also, in [4], the Potency is 11.9 µM (active).
For the compound `CC(C)(C)CC(C)(C)c1ccccc1O`, the Potency entry in [1], in [5], in test [6], in test [7], in test [18] and in test [8] was “inactive” each time. For the same compound, the Potency entry in test [9], in test [10], in test [11], in test [12], in [13] and in [14] was “inactive” in each case. Besides, the Potency entry in [15] is “inactive”. The results for the Potency in test [19] and in test [4] were 43.5 µM (active) and 2.18 µM (active), respectively.
In the case of `CCc1ccc(O)c(C(C)(C)C)c1`, the Potency result in test [1], in test [2], in test [5], in test [6], in test [7] and in test [18] was “inactive” in each case. Besides, the Potency result in test [8], in test [9], in test [10], in [11], in test [12] and in test [13] was “inactive” in each case. Moreover, the Potency entry in test [14], in test [15] and in test [17] was “inactive” in each case. In test [4], the Potency was 8.63 µM (active).
Consider `CCCCOc1ccc(C(=O)CCN2CCCCC2)cc1`, for which the Potency result in test [2], in [3], in test [4] and in [16] was “inactive” throughout. The fluorescence, % of fluorescein control in test [6] was 0.0117% [at 18.6 µM]; in test [14], 0.0663% [at 18.6 µM]. Also, the fluorescence, % of triamterene in [7] was 0.101% [at 18.6 µM]. Also, in test [8], the fluorescence, % of fluorescein is 0.0036% [at 18.6 µM]. Moreover, the fluorescence, % of fluorescent control was 0.0618% [at 18.6 µM] in test [9], -0.0248% [at 18.6 µM] in [11], 0.0259% [at 18.6 µM] in test [13] and -0.165% [at 18.6 µM] in [15]. The activity change in [10] is -0.0432% [at 18.6 µM, stronger effect = higher value]. The fluorescence, % of Rose Bengal in test [12] is -0.355% [at 18.6 µM].
`CN1[C@@H]2CC[C@H]1CC(OC(=O)C(CO)c1ccccc1)C2` (stereo not given in full): the Potency entry in test [3], in test [4], in [5], in test [6], in test [7] and in test [18] was “inactive” throughout. Besides, the Potency result in [8], in test [9], in [10], in test [11], in test [12] and in [13] was “inactive” throughout. Moreover, the Potency entry in test [14], in [15], in test [16] and in test [17] was “inactive” throughout.
